Active and inactive are the calls of the source. No rule for the calls is given here.

Chain of Protein kinase 7 (PK7), Plasmodium falciparum 3D7 (PF3D7_0213400) (Q7YTF7 1-343): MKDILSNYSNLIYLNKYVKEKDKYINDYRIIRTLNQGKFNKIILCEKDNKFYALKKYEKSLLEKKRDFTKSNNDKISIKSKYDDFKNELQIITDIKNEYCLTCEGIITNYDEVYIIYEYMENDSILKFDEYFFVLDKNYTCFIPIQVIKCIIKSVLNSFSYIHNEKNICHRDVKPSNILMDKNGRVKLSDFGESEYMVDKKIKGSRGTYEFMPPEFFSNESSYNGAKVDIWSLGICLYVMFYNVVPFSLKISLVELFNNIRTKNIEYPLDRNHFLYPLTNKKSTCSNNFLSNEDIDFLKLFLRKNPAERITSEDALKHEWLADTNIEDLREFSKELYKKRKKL

The assay has as its target Protein kinase 7 (PK7), Plasmodium falciparum 3D7 (PF3D7_0213400) (UniProt Q7YTF7). As to the kind of experiment: inhibition of Plasmodium PK7 catalytic activity – biochemical, TCAMS antimalarial set, Kinase-Glo luminescence (AID 1159587). Particulars: recombinant PfPK7, Kinase-Glo ATP depletion luminescence. (In general: Kinase-Glo reads ATP consumption through a luciferase reaction.)
Take `Cc1ccc2[nH]c(C)c(Br)c(=O)c2c1`: the result was inactive.
As for `NC(=O)c1cccc(CNCc2ccc(-c3cccc(-c4nc5ccccc5[nH]4)c3)cc2)c1`, the outcome was inactive.
For `O=C(Nc1cc2cc(-c3ccc(CN4CCCCC4)cc3)ccc2n2cnnc12)NC1CCCC1`, the outcome was inactive.
As to `CN1CCC(NCc2ccc(-c3ccc(Cl)cc3)cc2)CC1`, the result was inactive.
For `CCCNc1ccc2nccc(CCN3CCC(NCc4ccc5c(n4)NC(=O)CS5)CC3)c2n1` the value was “inactive”.
On to `COc1cc2c(C3CCN(CC4CCN(C(=O)/C=C/c5ccc(Cl)c(Cl)c5)CC4)CC3)c[nH]c2cn1`, for which the outcome was inactive.
For `COc1cccc(CNC[C@@H](O)[C@H](Cc2ccccc2)NC(=O)c2cc(NC(C)C)cc(N3CCCCS3(=O)=O)c2)c1` the value was “inactive”.
Turning to `COc1ccc(NC(=O)/C=C/c2ccccc2Cl)cc1OCCN1CCC(N2CCCC2)CC1`, the outcome was inactive.
With `Clc1ncnc2scc(-c3ccc(Br)cc3)c12` the entry was “inactive”; with `Cc1cccc(Nc2nc(C)cc(N3CCCN(CC4CCCCC4)CC3)n2)c1`, “inactive”; with `O=C(Nc1ccc2c(c1)OCO2)c1cc(-c2cccnc2)cnc1NCc1ccc2c(c1)OCO2`, “inactive”.
For `Cc1ccnc(NC(c2cccc(Cl)c2Cl)c2ccc3cccnc3c2O)c1` (stereo not given) the value was “inactive”; for `O=C(Nc1cccc(CN2CCCN(Cc3ccc(O)cc3)CC2)c1)c1cc(F)cc(F)c1`, “inactive”; for `NC1=NC(c2ccccc2)(c2ccccc2)C(=O)N1Cc1ccc(-c2cccnc2)cc1`, “inactive”.
Regarding `CN1CCN(c2cccc(Nc3nccc(NCC(O)c4ccccc4)n3)c2)CC1` (stereo not given), the outcome was inactive.
`CCC(C)(C)c1ccc(N2C(N)=NC(N)=NC2(C)C)cc1`: the result was inactive.
For `CC(CNC(=O)C(c1cc2ccccc2o1)N1CCN(C(c2ccccc2)c2ccccc2)CC1)c1ccccc1` (stereo not given) the value was “inactive”; for `Cn1cnc(CCNC(=O)c2ccc(-c3ccc(-c4nc5ccc(C(F)(F)F)cc5[nH]4)s3)cc2)c1`, “inactive”; for `CN1CCN(c2cc(-c3cccnc3)nc(-c3ccncc3)n2)CC1`, “inactive”.
For `COc1ccc2nccc([C@@H](O)CN3CC[C@H](NCc4ccc5c(n4)NC(=O)CS5)[C@H](F)C3)c2c1` the value was “inactive”.
For `c1ccc(-c2cc(NCCNc3cc(-c4ccccc4)nc4ccccc34)c3ccccc3n2)cc1` the value was “inactive”.
With `NC1=NC2(CCCCC2)N(OCC2CCCCC2)C(N)=N1`, the result was inactive.
For `O=C(Nc1ccc(OC2CCN(Cc3ccc(F)cc3)CC2)c(Cl)c1)c1ccoc1` the value was “inactive”; for `O=S(=O)(Nc1cccc(CCN2CCC(N3CCCCC3)CC2)c1)c1cccc(C(F)(F)F)c1`, “inactive”.
For `Cc1c(C(=O)N2CCCC(C(F)(F)F)C2)sc2cccc(F)c12` (stereo not given), the result was inactive.
For `CC(C)[C@H](NC(=O)c1ccc(O)c(-c2ccc(Cl)c(Cl)c2)c1)C(=O)NC1CCCCCC1` the value was “inactive”.
For `Cc1ccc(NC(=O)c2ccc3ncccc3c2)cc1OC1CCN(Cc2ccco2)C1` (stereo not given) the value was “inactive”; for `CCCCCN1CCCC(CNS(=O)(=O)c2ccc(C(=O)Nc3ccc(C(F)(F)F)cc3)cc2)C1` (stereo not given), “inactive”; for `Cn1cncc1C(=O)Nc1cccc(-c2ccc(-c3nc4ccccc4[nH]3)s2)c1`, “inactive”.
For `CCCCOc1ccc(N2C(N)=NC(N)=NC2(C)C)cc1`, the outcome was inactive.
As to `COc1ccc(NC(=O)Nc2cccc(-c3cccc(-c4nc5c(C)cccc5[nH]4)c3)c2)cc1`, the result was inactive.
With `O=C(Nc1cccc(-c2ccc(-c3nc4ccc(C(F)(F)F)cc4[nH]3)s2)c1)c1cnc[nH]1` the entry was “inactive”; with `COc1cccc2cc(C(=O)N[C@@H](CC(C)C)C(=O)N[C@H](/C=N/N3C(=O)CN(Cc4ccccc4)C3=O)CCc3ccccc3)oc12`, “inactive”; with `CCOc1ccc(-c2nc(NC(=O)Cc3cccc(OC)c3)sc2C)cc1`, “inactive”.
In the case of `Cc1ccc(C2CC(c3cccs3)=NN2C(=O)c2ccc(Br)o2)cc1` (stereo not given), the outcome was inactive.
For `CNc1ccc(CNCc2ccc(-c3ccc(-c4nc5ccc(C(F)(F)F)cc5[nH]4)s3)cc2)cc1` the value was “inactive”.
For `Cc1ccc([N+](=O)[O-])cc1NC(=O)N(CC(O)c1ccccc1)C1CCCCC1` (stereo not given), the result was inactive.
With `COc1ccc(CCN(C)CCOc2ccc(NC(=O)c3cc(SC)cc4c(=O)c5ccccc5[nH]c34)cc2)cc1OC` the entry was “inactive”; with `CC(C)C(C(=O)Nc1ccc(S(=O)(=O)N(C)C)cc1)c1ccc(Cl)cc1` (stereo not given), “inactive”.
For `NC(=O)c1ccc(C(=O)Nc2cccc(-c3ccc(-c4nc5ccc(C(F)(F)F)cc5[nH]4)cc3)c2)cc1` the value was “inactive”.

Values taken from PubChem BioAssay.
